Screening results from PubChem BioAssay.
DRD3 antagonist: blocks the human D3 dopamine receptor; P35462; D3R cells, DiscoveRx beta-arrestin luminescence, antagonist mode; hits give low values; AID 652054; max response, negative = inhibition, %; 360,000 tested, 2.5% active; in the data active = max response below about -50%; inconclusive = no clear call, values can overlap the other calls
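Cells plated overnight at 1500 cells/well, then exposed to library compounds with dopamine controls for 90 minutes at 37 degrees C. DiscoveRx reagent added for 30–60 minutes at room temperature; luminescence read, quantitative HTS format.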
TRPML1 ag: activates the human TRPML1 channel; Q9GZU1; 410,000 tested, 0.12% active; activation, % (test concentration not listed); TRPML1-expressing cells, Ca2+ dye fluorescence, FDSS; in the data active = activation above about 50%; inconclusive = mostly about 30% to 49%
Target sequence (Q9GZU1 whole entry, looked up): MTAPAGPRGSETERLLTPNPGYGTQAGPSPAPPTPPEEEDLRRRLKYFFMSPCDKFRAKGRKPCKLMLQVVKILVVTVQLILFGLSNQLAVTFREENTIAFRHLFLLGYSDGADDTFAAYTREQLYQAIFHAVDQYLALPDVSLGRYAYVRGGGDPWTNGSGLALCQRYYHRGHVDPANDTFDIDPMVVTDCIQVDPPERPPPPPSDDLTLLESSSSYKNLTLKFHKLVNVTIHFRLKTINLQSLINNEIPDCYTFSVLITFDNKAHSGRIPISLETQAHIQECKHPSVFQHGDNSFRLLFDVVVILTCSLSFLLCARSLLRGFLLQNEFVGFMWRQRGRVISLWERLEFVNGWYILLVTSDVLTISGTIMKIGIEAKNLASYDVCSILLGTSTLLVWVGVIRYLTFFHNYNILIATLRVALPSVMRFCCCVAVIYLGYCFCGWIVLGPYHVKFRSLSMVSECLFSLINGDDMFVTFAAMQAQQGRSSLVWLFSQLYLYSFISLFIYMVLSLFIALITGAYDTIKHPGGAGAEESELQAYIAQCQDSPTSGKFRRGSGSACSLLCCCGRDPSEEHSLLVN
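Kinetic FDSS Ca2+ read in Tet-induced TRPML1-DL cells (ABD Ca8 dye plus quencher, 45-90 min RT loading): baseline, then compound, then 110 s agonist window; EC80 agonist 54-4 at 4uM final added afterwards for a 110 s antagonist window.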
TRPML1 blocker: blocks the human TRPML1 channel. Q9GZU1. TRPML1-inducible cells, Ca2+ dye fluorescence, FDSS; hits give low values; inhibition of EC80 agonist-evoked calcium signal. activity change, negative = inhibition, % (no concentration beside the values). 390,000 tested, 0.02% active. AID 624415; in the data active = activity change below about -50%; inconclusive = between about -30% and that limit;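 also: stimulus is agonist 54-4 at its EC80 concentration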
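Tet-induced TRPML1-DL cells loaded with Ca8 no-wash calcium dye were read kinetically on FDSS. Compound addition was followed by EC80 agonist 54-4 (4 uM final); inhibition was read over 110 s.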
DRD3 agonist: agonists of human D3 dopamine receptor; P35462; D3R DiscoveRx beta-arrestin cells, luminescence, 90 min; max activation, %; 410,000 tested, 0.58% active; in the data active = max activation above about 30%
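Agonist-mode cell screen: cells plated at 1500/well and incubated overnight at 37 °C, then exposed to library compounds for 90 min at 37 °C. Detection reagent was added for 30–60 min at room temperature, and luminescence was read.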
Large screens that a line does not name were inactive. Most compounds without a hit are left out; they make up all but 2.9% or so of the library.

O=C(NC1CCN(Cc2ccc(Cl)cc2Cl)CC1)c1ccccc1	DRD3 antagonist -78
Cc1ccc(CNC(=O)c2cc3c(s2)CS(=O)(=O)C3)cc1	none
CC1Nc2ncnc(N3CCN(c4ccccc4)CC3)c2N(Cc2ccc(Cl)cc2)C1=O (stereo not given)	DRD3 antagonist -166
CCCCc1nn2c(=O)cc(COC(=O)c3cccs3)nc2s1	none (no result: DRD3 antagonist)
Cc1ccc(NN2C(=O)C=C(c3ccc(Cl)cc3)C2=O)cc1	DRD3 antagonist -53
CCN1CCN(c2nc(Nc3ccccc3)nc(N)c2[N+](=O)[O-])CC1	none
CC(C)(C)c1ccc(C(=O)C[n+]2ccccc2Cl)cc1	none (no result: DRD3 antagonist, TRPML1 blocker, DRD3 agonist)
CCOc1cc(/C=C2/NC(=O)NC2=O)cc([N+](=O)[O-])c1O	DRD3 antagonist -86
Cc1sc2ncn(CC(=O)N(C)c3cccc(C(F)(F)F)c3)c(=O)c2c1S(=O)(=O)N1CCN(c2ncccn2)CC1	none (no result: DRD3 antagonist)
CCCOc1ccc(OCCCCNC(C)CC)cc1 (stereo not given)	DRD3 antagonist -55
CCn1cc(SCC(=O)Nc2cc(C)on2)c2ccccc21	DRD3 antagonist -89
CCC(C)NCCCOc1cc(Cl)ccc1Cl (stereo not given)	DRD3 antagonist -77
O=C1C(Cc2ccccc2)Nc2ncnc(N3CCOCC3)c2N1Cc1ccc(Br)cc1 (stereo not given)	DRD3 antagonist -66
CC(C)(C)OC(=O)NCc1ccc(CNC(=O)c2nc[nH]c2C(=O)N2CCN(C(=O)OC(C)(C)C)CC2)cc1	DRD3 agonist 43
Cc1cc(C)c2c(=O)[nH]c(SCc3ccc([N+](=O)[O-])cc3)nc2n1	DRD3 antagonist -69
OC(CN1C=CCc2ccccc21)c1ccc(Cl)cc1Cl (stereo not given)	none (no result: DRD3 antagonist, TRPML1 blocker, DRD3 agonist)
Cc1cc(C)c(NC(=O)Cn2c(=O)n(CCCCC(=O)NCc3ccccc3Cl)c(=O)c3ccccc32)c(C)c1	none (no result: DRD3 antagonist)
COc1ccc(N2CC(C(=O)N/N=C/c3cc([N+](=O)[O-])ccc3O)CC2=O)cc1 (stereo not given)	DRD3 antagonist -52
O=C1[C@H]2[C@@H](c3ccccc3)N[C@]3(CCCN(Cc4ccco4)C3=O)[C@H]2C(=O)N1Cc1ccccc1	DRD3 antagonist -56
O=C1c2cccnc2C(=O)N1c1nc(-c2ccccc2)cs1	none (no result: DRD3 antagonist, TRPML1 blocker, DRD3 agonist)
COc1ccc(N=Cc2nc(-c3ccco3)oc2O)cc1	DRD3 antagonist -52
Cc1ccccc1C(=O)Nc1cccc(C(=O)OCc2cc(=O)n3c(C)csc3n2)c1	none (no result: DRD3 antagonist)
Cc1onc(-c2ccccc2)c1C(=O)NCc1cccnc1	DRD3 antagonist -75
CN(C)CC1CC/C(=C\c2ccc(O)cc2)C1=O (stereo not given)	DRD3 antagonist -61.4
Cc1nc2n(c(=O)c1CCN1CCC(c3noc4cc(F)ccc34)CC1)CCC[C@@H]2O	none (no result: DRD3 antagonist, TRPML1 blocker, DRD3 agonist)
COc1ccc(N=C2NC(=O)S/C2=C\c2ccc(N(C)C)cc2)cc1	DRD3 antagonist -66
Cc1c(C(=O)Nc2ccc(F)cc2F)oc2ccc3c(c12)C(=O)CC(C)(C)O3	none (no result: DRD3 antagonist)
Fc1ccc(C(c2ccc(F)cc2)N2CCN(C/C=C/c3ccccc3)CC2)cc1	DRD3 antagonist inconclusive
O=c1[nH]c(=O)n(Cc2ccco2)c2c1C(C(F)(F)F)(C(F)(F)F)N=C(c1ccc(F)cc1)N2	DRD3 agonist 56
Cc1cc(-n2c(=O)[nH]c(=O)n(C)c2=O)ccc1Oc1ccc(S(=O)(=O)C(F)(F)F)cc1	none (no result: DRD3 antagonist, TRPML1 ag, TRPML1 blocker)
Cc1ccc(NC(=O)N(CCCN2CCOCC2)Cc2cccs2)cc1C	DRD3 antagonist -68, TRPML1 blocker inconclusive
CC(C)(C)n1nnnc1C(c1ccccc1)N1CCCN(Cc2ccc(F)cc2)CC1 (stereo not given)	DRD3 antagonist -105 (no result: TRPML1 blocker)
COc1ccc(-c2nn3c(-c4cc(-c5ccccc5)n[nH]4)nnc3s2)cc1OC	none (no result: DRD3 antagonist, TRPML1 blocker, DRD3 agonist)
O=C(NCC(O)CO)c1c(I)c(C(=O)NCC(O)CO)c(I)c(N(CCO)C(=O)CO)c1I (stereo not given)	none (no result: DRD3 antagonist, TRPML1 ag, TRPML1 blocker)
COc1ccc(NC(=O)C(C)Sc2cc(-c3ccccc3)nc(C)n2)cc1Cl (stereo not given)	none (no result: DRD3 antagonist)
O=C(N/N=C/c1cc([N+](=O)[O-])ccc1O)Nc1ccccc1	DRD3 antagonist -75
COc1ccccc1N1CCN(Cc2ccco2)CC1	DRD3 antagonist -76
Cc1cc(C)c2c(CC(=O)NCCc3ccccc3)coc2c1	DRD3 agonist 34.3
Cc1ncc(C[n+]2csc(CCOP(=O)(O)OP(=O)(O)O)c2C)c(N)n1	none (no result: DRD3 antagonist, TRPML1 ag, TRPML1 blocker)
CC1=C(C(=O)Nc2ccccc2)C(c2ccc(C(C)C)cc2)N2C(=O)CSC2=N1 (stereo not given)	DRD3 antagonist -51
CCOc1ccc(CC(=O)Nc2nnc3n2CCS3)cc1	none (no result: DRD3 antagonist)
COc1cccc(C(=O)N2c3nc(-c4ccco4)nn3C3(CCCCC3)[C@@H]3CCCC[C@@H]32)c1	none (no result: DRD3 antagonist)
CCN(Cc1ccccc1)C(=O)C1CCN(Cc2ccc(OC)c(OC)c2OC)CC1	DRD3 antagonist -51
O=C(Cn1c(=O)n(-c2ccc(Cl)cc2)c(=O)c2c3c(sc21)CCCCC3)Nc1cccc(Cl)c1	none (no result: DRD3 antagonist)
CCC(C)c1ccccc1OCCOCCN1CCCC1 (stereo not given)	DRD3 antagonist -52
CCN(CC)S(=O)(=O)c1ccc(C(=O)Nc2cccc(C)c2)cc1	DRD3 antagonist -83
CC(=O)Oc1ccc(C2(c3ccc(OC(C)=O)cc3)Oc3ccccc3NC2=O)cc1	none (no result: DRD3 antagonist, TRPML1 ag, TRPML1 blocker)
COc1cccc(-c2ccc(=O)n(CC(=O)NCCN3CCOCC3)n2)c1	TRPML1 blocker -63
Cc1nc2cc(C(F)(F)F)ccc2n1CCNc1nc(-c2ccc(F)cc2)cs1	none
CCN(CC)/[N+]([O-])=N/OCOC(=O)C(C)c1ccc2cc(OC(C)=O)ccc2c1 (stereo not given)	none (no result: DRD3 antagonist, DRD3 agonist)
Cc1ccc(NC(=O)CCS(=O)(=O)c2cc(Br)cc3c2N(C(=O)C2CC2)CC3)cc1	none (no result: DRD3 antagonist)
CN(C(=O)CSc1ncccn1)C1CCS(=O)(=O)C1 (stereo not given)	none
Cc1cc([N+](=O)[O-])nn1CC(=O)N/N=C/c1ccccc1O	none
CC1=C(C(=O)Nc2ccccc2)C(c2ccccc2)N2C(=O)CSC2=N1 (stereo not given)	none
Cc1ccc(OCC(=O)N(Cc2ccco2)Cc2ccco2)cc1C	none (no result: DRD3 antagonist)
Cc1ccc(C(=O)OCn2ncc(Cl)c(Cl)c2=O)cc1	DRD3 antagonist -50.7
CCOc1ccccc1NC(=O)CSC1=Nc2ccccc2C2=NC(CC(=O)NC3CCCCC3)C(=O)N12 (stereo not given)	none (no result: DRD3 antagonist)
O=c1oc(-c2cccc(Cl)c2)nc2c1cnn2-c1ccccc1	none
COc1ccc(Br)cc1CNC(=O)c1ccc2c(c1)nc1n2CCCCC1	none (no result: DRD3 antagonist)
CCCCN(C)CCOc1ccccc1OCC	DRD3 antagonist -98
Cc1ccc([C@H]2C(C(=O)O)=CC[C@@H](c3ccc(Cl)cc3)N2S(=O)(=O)c2ccc(C)cc2)cc1	DRD3 antagonist -51
CC(O)(c1cccc(F)c1)c1nc(-c2ccoc2)cs1 (stereo not given)	none (no result: TRPML1 blocker)
